# Assay results published in the supplement of paper PMC8728848.
# The sample as a whole holds a higher share of the strongest signals than the screen did.
# B1: Als3-2 (Candida albicans) (protein)
# chain: KTITGVFNSFNSLTWSNAATYNYKGPGTPTWNAVLGWSLDGTSASPGDTFTLNMPCVFKFTTSQTSVDLTAHGVKYATCQFQAGEEFMTFSTLTCTVSNTLTPSIKALGTVTLPLAFNVGGTGSSVDLEDSKCFTAGTNTVTFNDGGKKISINVDFERSNVDPKGYLTD
# Assays:
# Assay in all cases: glycan array binding signal (z-score within array); higher = stronger binding
# Conditions in all cases: glycan notation: IUPAC condensed, linker removed
# [1] = target: Fuc(a1-2)Gal(b1-3)GlcNAc(b1-2)Man(a1-3)[Fuc(a1-2)Gal(b1-3)GlcNAc(b1-2)Man(a1-6)]Man(b1-4)GlcNAc(b1-4)GlcNAc
# Outline: (§1)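 Negative Z-scores can be read as non-binding. The Z-score is calculated within each array and then averaged across arrays of one protein sequence at different concentrations or buffers and across linkers. Arrays, 3228 in all, were curated from the Consortium for Functional Glycomics database and kept only where the protein sequence was available.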
# [2] = target: Fuc(a1-2)Gal(b1-4)GlcNAc(b1-3)GalNAc
# Outline: as §1
# [3] = target: Fuc(a1-2)[Gal(a1-3)]Gal(b1-4)Glc
# Outline: as §1
# [4] = target: Fuc(a1-2)[GalNAc(a1-4)]Gal(b1-4)GlcNAc
# Outline: as §1
# [5] = target: Fuc(a1-3)[Gal(b1-4)]GlcNAc(b1-3)Gal(b1-3)[Fuc(a1-4)]GlcNAc
# Outline: as §1
# [6] = target: Fuc(a1-3)[Gal3S(b1-4)]Glc
# Outline: as §1
# [7] = target: Fuc(a1-3)[GalNAc(b1-4)]GlcNAc6S
# Outline: as §1
# Gal(a1-3)GalNAc = target: Gal(a1-3)GalNAc
# Outline: as §1
# Gal(a1-6)Glc = target: Gal(a1-6)Glc
# Outline: as §1
# Gal(b1-3)GalNAc = target: Gal(b1-3)GalNAc
# Outline: as §1
# [8] = target: Gal(b1-3)GlcNAc(a1-3)Gal(b1-4)GlcNAc
# Outline: as §1
# [9] = target: Gal(b1-3)GlcNAc(b1-3)Gal(b1-4)GlcNAc(b1-2)Man(a1-3)[Gal(b1-3)GlcNAc(b1-3)Gal(b1-4)GlcNAc(b1-2)Man(a1-6)]Man(b1-4)GlcNAc(b1-4)GlcNAc
# Outline: as §1
# [10] = target: Gal(b1-3)GlcNAc(b1-3)Gal(b1-4)GlcNAc(b1-6)[Gal(b1-3)GlcNAc(b1-3)]Gal(b1-4)Glc
# Outline: as §1
# [11] = target: Gal(b1-3)[Fuc(a1-4)]GlcNAc(b1-3)Gal(b1-4)[Fuc(a1-3)]GlcNAc
# Outline: as §1
# Gal(b1-4)Gal = target: Gal(b1-4)Gal
# Outline: as §1
# [12] = target: Gal(b1-4)GlcNAc(b1-2)Man(a1-3)[Man(a1-6)]Man(b1-4)GlcNAc(b1-4)GlcNAc
# Outline: as §1
# [13] = target: Gal(b1-4)GlcNAc(b1-3)Gal(b1-4)GlcNAc(b1-3)Gal(b1-4)GlcNAc(b1-2)Man(a1-3)[Gal(b1-4)GlcNAc(b1-3)Gal(b1-4)GlcNAc(b1-3)Gal(b1-4)GlcNAc(b1-2)Man(a1-6)]Man(b1-4)GlcNAc(b1-4)GlcNAc
# Outline: as §1
# [14] = target: Gal(b1-4)GlcNAc(b1-3)Gal(b1-4)GlcNAc(b1-3)Gal(b1-4)GlcNAc(b1-3)Gal(b1-4)GlcNAc(b1-3)Gal(b1-4)GlcNAc(b1-2)Man(a1-3)[Gal(b1-4)GlcNAc(b1-3)Gal(b1-4)GlcNAc(b1-3)Gal(b1-4)GlcNAc(b1-3)Gal(b1-4)GlcNAc(b1-3)Gal(b1-4)GlcNAc(b1-2)Man(a1-6)]Man(b1-4)GlcNAc(b1-4)GlcNAc
# Outline: as §1
# [15] = target: Gal(b1-4)GlcNAc(b1-3)Gal(b1-4)GlcNAc(b1-3)Gal(b1-4)GlcNAc(b1-3)Gal(b1-4)GlcNAc(b1-3)Gal(b1-4)GlcNAc(b1-2)Man(a1-3)[Gal(b1-4)GlcNAc(b1-3)Gal(b1-4)GlcNAc(b1-3)Gal(b1-4)GlcNAc(b1-3)Gal(b1-4)GlcNAc(b1-3)Gal(b1-4)GlcNAc(b1-2)Man(a1-6)]Man(b1-4)GlcNAc(b1-4)[Fuc(a1-6)]GlcNAc
# Outline: as §1
# [16] = target: Gal(b1-4)GlcNAc(b1-3)Gal(b1-4)GlcNAc(b1-3)Gal(b1-4)GlcNAc(b1-3)Gal(b1-4)GlcNAc(b1-3)Gal(b1-4)GlcNAc(b1-2)[Gal(b1-4)GlcNAc(b1-3)Gal(b1-4)GlcNAc(b1-3)Gal(b1-4)GlcNAc(b1-3)Gal(b1-4)GlcNAc(b1-3)Gal(b1-4)GlcNAc(b1-6)]Man(a1-6)[Gal(b1-4)GlcNAc(b1-3)Gal(b1-4)GlcNAc(b1-3)Gal(b1-4)GlcNAc(b1-3)Gal(b1-4)GlcNAc(b1-3)Gal(b1-4)GlcNAc(b1-2)Man(a1-3)]Man(b1-4)GlcNAc(b1-4)[Fuc(a1-6)]GlcNAc
# Outline: as §1
# [17] = target: Gal(b1-4)GlcNAc(b1-6)Gal(b1-4)GlcNAc
# Outline: as §1
# Gal3S(b1-4)GlcNAc = target: Gal3S(b1-4)GlcNAc
# Outline: as §1
# Gal6S(b1-3)GlcNAc = target: Gal6S(b1-3)GlcNAc
# Outline: as §1
# GalNAc(b1-4)GlcNAc = target: GalNAc(b1-4)GlcNAc
# Outline: as §1
# [18] = target: GlcNAc(b1-2)[GlcNAc(b1-6)]Man(a1-6)[GlcNAc(b1-4)][GlcNAc(b1-2)Man(a1-3)]Man(b1-4)GlcNAc(b1-4)GlcNAc
# Outline: as §1
# [19] = target: GlcNAc(b1-3)Gal(b1-4)GlcNAc(b1-3)Gal(b1-4)GlcNAc(b1-3)Gal(b1-4)GlcNAc(b1-3)Gal(b1-4)GlcNAc(b1-2)Man(a1-3)[GlcNAc(b1-3)Gal(b1-4)GlcNAc(b1-3)Gal(b1-4)GlcNAc(b1-3)Gal(b1-4)GlcNAc(b1-3)Gal(b1-4)GlcNAc(b1-2)Man(a1-6)]Man(b1-4)GlcNAc(b1-4)[Fuc(a1-6)]GlcNAc
# Outline: as §1
# GlcNAc(b1-4)GlcNAc = target: GlcNAc(b1-4)GlcNAc
# Outline: as §1
# Kdn(a2-3)Gal(b1-4)Glc = target: Kdn(a2-3)Gal(b1-4)Glc
# Outline: as §1
# Kdn(a2-3)Gal(b1-4)GlcNAc = target: Kdn(a2-3)Gal(b1-4)GlcNAc
# Outline: as §1
# Man(a1-2)Man(a1-3)Man = target: Man(a1-2)Man(a1-3)Man
# Outline: as §1
# [20] = target: Man(a1-2)Man(a1-3)[Man(a1-2)Man(a1-6)]Man(a1-6)[Man(a1-2)Man(a1-2)Man(a1-3)]Man
# Outline: as §1
# [21] = target: Neu5Ac(a2-3)Gal(b1-3)GalNAc(b1-3)Gal(a1-4)Gal(b1-4)Glc
# Outline: as §1
# [22] = target: Neu5Ac(a2-3)Gal(b1-3)GlcNAc(b1-6)GalNAc
# Outline: as §1
# [23] = target: Neu5Ac(a2-3)Gal(b1-3)[Fuc(a1-4)]GlcNAc(b1-3)Gal(b1-3)[Fuc(a1-4)]GlcNAc
# Outline: as §1
# [24] = target: Neu5Ac(a2-3)Gal(b1-4)GlcNAc(b1-2)Man(a1-3)[Neu5Ac(a2-6)Gal(b1-4)GlcNAc(b1-2)Man(a1-6)]Man(b1-4)GlcNAc(b1-4)GlcNAc
# Outline: as §1
# [25] = target: Neu5Ac(a2-3)Gal(b1-4)GlcNAc(b1-2)[Neu5Ac(a2-3)Gal(b1-4)GlcNAc(b1-4)]Man(a1-3)[GlcNAc(b1-4)][Neu5Ac(a2-3)Gal(b1-4)GlcNAc(b1-2)[Neu5Ac(a2-3)Gal(b1-4)GlcNAc(b1-6)]Man(a1-6)]Man(b1-4)GlcNAc(b1-4)GlcNAc
# Outline: as §1
# [26] = target: Neu5Ac(a2-3)Gal(b1-4)GlcNAc(b1-3)Gal(b1-4)GlcNAc(b1-3)[Neu5Ac(a2-3)Gal(b1-4)GlcNAc(b1-3)Gal(b1-4)GlcNAc(b1-6)]GalNAc
# Outline: as §1
# [27] = target: Neu5Ac(a2-3)Gal(b1-4)[Fuc(a1-3)]GlcNAc(b1-2)Man
# Outline: as §1
# [28] = target: Neu5Ac(a2-3)[GalNAc(b1-4)]Gal(b1-4)GlcNAc
# Outline: as §1
# [29] = target: Neu5Ac(a2-6)Gal(b1-4)GlcNAc(b1-3)Gal(b1-4)[Fuc(a1-3)]GlcNAc(b1-3)Gal(b1-4)[Fuc(a1-3)]GlcNAc
# Outline: as §1
# [30] = target: Neu5Ac(a2-8)Neu5Ac(a2-8)Neu5Ac
# Outline: as §1
# Neu5Gc(a2-3)Gal(b1-4)Glc = target: Neu5Gc(a2-3)Gal(b1-4)Glc
# Outline: as §1
# [31] = target: Neu5Gc(a2-3)Gal(b1-4)[Fuc(a1-3)]GlcNAc
# Outline: as §1
# [32] = target: Neu5Gc(a2-8)Neu5Gc(a2-6)Gal(b1-4)GlcNAc
# Outline: as §1
binder,measurement,setting,value
B1,glycan array binding signal (z-score),[1],7.12
same,glycan array binding signal (z-score),[2],9.17
same,glycan array binding signal (z-score),[3],-0.338
same,glycan array binding signal (z-score),[4],-0.444
same,glycan array binding signal (z-score),[5],3.23
same,glycan array binding signal (z-score),[6],-0.64
same,glycan array binding signal (z-score),[7],0.076
same,glycan array binding signal (z-score),Gal(a1-3)GalNAc,-0.308
same,glycan array binding signal (z-score),Gal(a1-6)Glc,-0.625
same,glycan array binding signal (z-score),Gal(b1-3)GalNAc,-0.398
same,glycan array binding signal (z-score),[8],-0.203
same,glycan array binding signal (z-score),[9],2.3
same,glycan array binding signal (z-score),[10],-0.603
same,glycan array binding signal (z-score),[11],-0.461
same,glycan array binding signal (z-score),Gal(b1-4)Gal,-0.552
same,glycan array binding signal (z-score),[12],0.449
same,glycan array binding signal (z-score),[13],3.26
same,glycan array binding signal (z-score),[14],5.24
same,glycan array binding signal (z-score),[15],3.26
same,glycan array binding signal (z-score),[16],3.16
same,glycan array binding signal (z-score),[17],1.11
same,glycan array binding signal (z-score),Gal3S(b1-4)GlcNAc,0.36
same,glycan array binding signal (z-score),Gal6S(b1-3)GlcNAc,3.68
same,glycan array binding signal (z-score),GalNAc(b1-4)GlcNAc,0.934
same,glycan array binding signal (z-score),[18],-0.7
same,glycan array binding signal (z-score),[19],3.13
same,glycan array binding signal (z-score),GlcNAc(b1-4)GlcNAc,0.531
same,glycan array binding signal (z-score),Kdn(a2-3)Gal(b1-4)Glc,-0.075
same,glycan array binding signal (z-score),Kdn(a2-3)Gal(b1-4)GlcNAc,-0.528
same,glycan array binding signal (z-score),Man(a1-2)Man(a1-3)Man,-0.511
same,glycan array binding signal (z-score),[20],-0.73
same,glycan array binding signal (z-score),[21],-0.583
same,glycan array binding signal (z-score),[22],1.45
same,glycan array binding signal (z-score),[23],-0.524
same,glycan array binding signal (z-score),[24],-0.401
same,glycan array binding signal (z-score),[25],3.2
same,glycan array binding signal (z-score),[26],6.15
same,glycan array binding signal (z-score),[27],0.73
same,glycan array binding signal (z-score),[28],-0.449
same,glycan array binding signal (z-score),[29],-0.584
same,glycan array binding signal (z-score),[30],-0.398
same,glycan array binding signal (z-score),Neu5Gc(a2-3)Gal(b1-4)Glc,0.047
same,glycan array binding signal (z-score),[31],-0.059
same,glycan array binding signal (z-score),[32],-0.628
